Holding throughout (assay): NCI-60 one-dose screen, 48 h (100 = growth as untreated, 0 = no growth, -100 = all killed)
In assay [1] the test system is HCT-15 colon. The conditions noted are these: 10 µM unless noted.
The test system of assay [2] is HT29 colon. The conditions noted are these: 10 µM unless noted.
The test system of assay [3] is SNB-75 CNS. The conditions noted are these: 10 µM unless noted.
The subject of assay [4] is SNB-19 CNS. The conditions noted are these: 10 µM unless noted.
Assay [5] relates to U251 CNS. The conditions noted are these: 10 µM unless noted.
In assay [6] the test system is PC-3 prostate. The conditions noted are these: 10 µM unless noted.
In assay [7] the test system is SK-MEL-5 melanoma. The conditions noted are these: 10 µM unless noted.
The test system of assay [8] is UACC-62 melanoma. The conditions noted are these: 10 µM unless noted.
For assay [9], the system named is LOX IMVI melanoma. The conditions noted are these: 10 µM unless noted.
Assay [10] concerns SK-MEL-28 melanoma. The conditions noted are these: 10 µM unless noted.
Assay [11] relates to SK-MEL-2 melanoma. The conditions noted are these: 10 µM unless noted.
The test system of assay [12] is EKVX NSCLC. The conditions noted are these: 10 µM unless noted.
Assay [13] has as its system SN12C renal. The conditions noted are these: 10 µM unless noted.
Assay [14] concerns UO-31 renal. The conditions noted are these: 10 µM unless noted.
Assay [15] concerns TK-10 renal. The conditions noted are these: 10 µM unless noted.
Assay [16] has as its system ACHN renal. The conditions noted are these: 10 µM unless noted.
Assay [17] deals with CAKI-1 renal. The conditions noted are these: 10 µM.
The test system of assay [18] is A498 renal. The conditions noted are these: 10 µM unless noted.
In assay [19] the test system is CCRF-CEM leukemia. The conditions noted are these: 10 µM unless noted.
Assay [20] has as its system MOLT-4 leukemia. The conditions noted are these: 10 µM unless noted.

The results in this text go back to PubChem BioAssay (NCI).

Compounds without any hit were thinned out: in the full panel of roughly 83,000, 20% have a hit.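 96-well plates, one dose, 48 hours. Percent growth reported; active if below 10.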 Unmarked numbers belong to inactive results. Active and inactive are the calls of the source.

Consider `NS(=O)(=O)c1ccc(-n2cc(CC=O)nn2)cc1`, for which the growth was 99.8% in assay [1]; 101% in [2]; 90.1% in [3]; 102% in assay [4]; 102% in assay [5]; 100% in assay [6]. The growth is 100% in assay [7]; 95.7% in [8]; 98.9% in [9]; 114% in [10]; 109% in [11]; 99.2% in assay [12]. The growth in [13] was 106%; in assay [14], 87.7%; in [15] it was 98.5%; in assay [16] it was 107%; in [17], 92.2%; in assay [18], 96%. Besides, the results for the growth in assay [19] and in assay [20] were 110% and 103%, respectively.

With `C/C(=C(/C)C1CC1CCN(C(=O)c1ccc([N+](=O)[O-])cc1)S(=O)(=O)c1ccc(C)cc1)C1CCCCC1` (stereo not given), the growth in assay [1] was 98.1%; in assay [2], 99.2%; in assay [3], 106%; in assay [4], 92.5%; in assay [5] it was 94.7%; in [6], 85.4%. Moreover, the growth was 99.4% in [7]; 79.7% in assay [8]; 93.9% in assay [9]; 101% in assay [10]; 102% in [11]; 82.4% in [12]. Further, the growth was 91.8% in [13]; 92.2% in assay [14]; 108% in [15]; 99% in assay [16]; 84.9% in assay [17]; 105% in [18]. Moreover, the growth in assay [19] is 93.6%; in assay [20], 80.3%.

For the molecule `Cc1[nH]nc2ccc(-c3nc4cnc(N5CCN(C)CC5)cn4c3Nc3ccc(F)cc3Br)cc12`, the growth in [1] is 27.8%; in [2], 4.1% (active); in assay [3], 82.7%; in [4], 45.4%; in [5], 14.4%; in assay [6], 47.6%. Moreover, the growth in [7] was 75.4%; in assay [8], 17.9%; in [9] it was -10.4% (active); in assay [10], 62.8%; in assay [11], 91.1%; in assay [12], 86.1%. Besides, the growth in assay [13] was 29.9%; in assay [14], 50.4%; in assay [15], 65%; in assay [16] it was 48.3%; in assay [17], 21%; in assay [18], 82.3%. The results for the growth in assay [19] and in assay [20] were 3.21% (active) and 39.4%, respectively.

For the molecule `Cn1cc2c(c1)-c1c(sc3nc(-c4ccc(NC(=O)Nc5cc(C(C)(C)C)on5)cc4)cn13)CC2`, the growth in assay [1] was 12.2%; in assay [2] it was 21.9%; in assay [3], -1.5% (active); in assay [4], 46.7%; in [5] it was 24.3%; in assay [6] it was 38.7%. Also, the growth is 63.1% in assay [7]; 87.7% in assay [8]; 16.9% in assay [9]; 54.2% in assay [10]; 65.5% in [11]; 60.2% in assay [12]. For the same molecule, the growth is 59.9% in assay [13]; 18.2% in assay [14]; 95.4% in [15]; 42.1% in assay [16]; 28.1% in assay [17]; 32.1% in [18]. For the same molecule, the growth in assay [19] was 28.2%; in [20] it was 12%.

Turning to `O=C(Nc1cccc(-c2nc(-c3ccc(NC(=O)c4cccnc4)cc3Cl)no2)c1)Nc1ccc(NC(=O)C2CC2)c(C(F)(F)F)c1`, the growth was 9.01% (active) in assay [1]; -26.8% (active) in assay [2]; -73.7% (active) in [3]; -0.276% (active) in assay [4]; -48% (active) in assay [5]; -65.8% (active) in [6]. Besides, the growth in [7] was -92.9% (active); in assay [8] it was -81.9% (active); in [9], -93.3% (active); in [10] it was -83.7% (active); in assay [11], -55% (active); in assay [12], -28% (active). The growth in [13] is -60.8% (active); in assay [14], 17.8%; in assay [15], -20.4% (active); in assay [16], 9.95% (active); in assay [17], -72.7% (active); in assay [18], -69.6% (active). The growth is -16.3% (active) in assay [19] and -39.7% (active) in assay [20].

As for `CC(C)=CCC[C@](C)(O)[C@H]1CC[C@]2(C)[C@@H]1CC[C@@H]1[C@@]3(C)CCC(NC(=O)c4ccccc4C(=O)O)C(C)(C)[C@@H]3CC[C@]12C` (stereo not given in full), the growth in assay [1] is 87.7%; in [2], 75.5%; in assay [3] it was 90.2%; in assay [4], 86.3%; in assay [5] it was 88.6%; in assay [6], 81.5%. Besides, the growth is 55.4% in assay [7]; 28.7% in assay [8]; 84.3% in assay [9]; 34.3% in [10]; 39.8% in assay [11]; 101% in [12]. The growth in assay [13] is 92.9%; in assay [14] it was 85.2%; in assay [15], 106%; in assay [16], 73.5%; in assay [17], 66.4%; in [18], 103%. Besides, the growth in assay [19] was 95.9%; in assay [20], 97.5%.

In the case of `COc1ccc(/C=N\NC(=O)c2ccc3nc(-c4ccc(Br)cc4)[nH]c3c2)cc1`, the growth in [1] was 48.1%; in [2], 17.5%; in assay [3] it was 46.1%; in assay [4], 19.2%; in assay [5], -51.5% (active); in assay [6], 20.8%. In addition, the growth in assay [7] was 24.2%; in assay [8], 34.6%; in assay [9], -26% (active); in assay [10], 13.8%; in [11] it was 96.9%; in assay [12] it was 39.6%. In addition, the growth is 17.1% in assay [13]; 75.9% in [14]; 51.6% in [15]; 35.1% in assay [16]; 35% in assay [17]; 82% in assay [18]. Besides, the growth in [19] was 53.2%; in assay [20], 61.9%.
